The panel holds about 79,000 compounds, 15% with a hit somewhere; the sample as a whole holds those more often. Unmarked numbers belong to inactive results. The source made the active and inactive calls. No stated cut-off is given here; in the data, active means growth inhibition above about 70%; inactive means the rest.
Tests used:
[1] = NCI Yeast Anticancer Drug Screen. Data for the rad50 strain (AID 155);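 further: 0% = growth of vehicle-only cultures of the same strain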; conditions: S. cerevisiae rad50 strain growth inhibition; at 50.0 µM; hits give high values
Summary of the method: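 Cells are treated with compound, grown, and their growth is then scored against vehicle-only cultures of the same repair-deficient yeast strain.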

[2] = NCI Yeast Anticancer Drug Screen. Data for the mec2-1 strain (AID 157); conditions: S. cerevisiae mec2-1 strain, at 50.0 µM, hits give high values
Summary of the method: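 Readout is yeast growth inhibition, normalised to vehicle-treated controls, in the mec2-1 strain exposed to compound.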

[3] = NCI Yeast Anticancer Drug Screen. Data for the sgs1 mgt1 strain (AID 161);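 further: 0% = growth of cultures given vehicle only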; conditions: S. cerevisiae sgs1 mgt1 strain, at 50.0 µM, hits give high values
Summary of the method: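 Yeast cells carrying a defined DNA-repair defect were exposed to test compounds. Growth inhibition was measured relative to vehicle-treated controls.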

[4] = NCI Yeast Anticancer Drug Screen. Data for the cln2 rad14 strain (AID 165);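 further: 0% = growth equal to vehicle treated cultures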; conditions: S. cerevisiae cln2 rad14 strain, at 50.0 µM, hits give high values
Summary of the method: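 Relative to vehicle controls, growth inhibition of compound-treated cln2 rad14 yeast was recorded.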

[5] = NCI Yeast Anticancer Drug Screen. Data for the bub3 strain (AID 167); conditions: S. cerevisiae bub3 mutant strain, at 50.0 µM, hits give high values
Summary of the method: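 Part of a panel of yeast mutants defective in DNA damage repair or cell cycle regulation. Each strain is grown with compound, and inhibition is calculated relative to solvent-treated cultures.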

[6] = NCI Yeast Anticancer Drug Screen. Data for the mlh1 rad18 strain (AID 175); conditions: S. cerevisiae mlh1 rad18 strain growth inhibition; at 50.0 µM; hits give high values
Summary of the method: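 Test agents were incubated with a yeast strain of defined genotype (DNA damage repair defect). Inhibition of growth was derived by comparison with vehicle-exposed cultures.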

Row | SMILES | growth inhibition [1] | growth inhibition [2] | growth inhibition [3] | growth inhibition [4] | growth inhibition [5] | growth inhibition [6]
1 | CN(C)/N=C\c1ccc(C(=O)O)cc1 | -4.35% | 25.6% | 8.5% | -11.9% | 28.3% | 22.9%
2 | CC1OC(c2ccccc2Cl)OC1C (configuration not stated) | 1% | -2.75% | -9.7% | -8.5% | -3.05% | -11.7%
3 | Cc1cccc(C(C)(O)c2cnc(C)n2Cc2ccccc2)c1 (configuration not stated) | 5.1% | 14.2% | 10.8% | 18.8% | 9.35% | 15.2%
4 | O=C(OC(=O)c1ccc(Cl)cc1)c1ccc(Cl)cc1 | -4.65% | 25.9% | 5.45% | -8.15% | -9.2% | -7.35%
5 | C[n+]1cccc(C(=O)O)c1-c1ccccc1 | 20.4% | 5.9% | 5.85% | -39.5% | 4.55% | 10.3%
6 | N#CCCOC1C(OCCC#N)C(OCCC#N)C(OCCC#N)C(OCCC#N)C1OCCC#N (configuration not stated) | -14.2% | -23.1% | 8% | 17.7% | 28.2% | 16.1%
7 | Cc1ccc(N=Cc2cc(Br)ccc2O)cc1Cl | 98.6% (active) | 99% (active) | 99.1% (active) | 95% (active) | 98.7% (active) | 96.8% (active)
8 | O=[N+]([O-])c1ccc2c(c1)Cc1cc([N+](=O)[O-])ccc1-2 | -12.3% | -64.5% | -25.4% | -181% | -54.1% | 51.2%
9 | CC(=O)Nc1ccc(OC(C)=O)cc1 | 14.4% | -0.85% | 3.55% | 20.5% | 2.7% | 24.4%
10 | COc1nc(C(O)C2OC(C)(C)OCC2O)[nH]c1C#N (configuration not stated) | 6.05% | 7% | 7.75% | 10.7% | 2.35% | 7.35%
11 | CSc1ccc(NC(=O)Oc2ccc(NC(C)=O)cc2)cc1 | 8.55% | -0.95% | 6.05% | 14.4% | 22.8% | 4.45%
12 | C/C(CC(=O)Nc1ccc(Cl)cc1)=N\NC(N)=S | -7.95% | -4.65% | 9.6% | 20.4% | -3.75% | -0.6%
13 | Cc1ccc(S(=O)(=O)OC(CI)C2OC(c3ccccc3)OC3COC(c4ccccc4)OC32)cc1 (configuration not stated) | 0.25% | 13.2% | 7.7% | 8.6% | 16.1% | 25.6%
14 | C1=NC(c2ccccc2)=CN(C2CCCCC2)C1(c1ccccc1)C1CCCCC1 (configuration not stated) | 97.1% (active) | 96.5% (active) | 97.2% (active) | 94.6% (active) | 95.7% (active) | 96.5% (active)
15 | CC(c1ccc(O)cc1)c1cc2c(cc1OCCO)OCO2 (configuration not stated) | 99.3% (active) | 99% (active) | 99.4% (active) | 99.3% (active) | 99.5% (active) | 99.1% (active)
16 | C[N+](C)(CCNCC(N)=O)CC(N)=O | -17.6% | -4.2% | -19.1% | -9.95% | 5.15% | -1.5%
17 | Cc1ccc(C(=O)NCCN2CCCC2)c([N+](=O)[O-])c1OCc1ccccc1 | 6.15% | -20% | 4.8% | -22.9% | -4.85% | -5.8%
18 | COc1ccc2oc3cc(NCCN(C)C)ccc3c(=O)c2c1 | -4.65% | -21.7% | -25.6% | 15.9% | -19.9% | -19.3%
19 | Nc1ncc2c(ncn2CC(O)CO)n1 (configuration not stated) | -24.6% | -2.5% | -1.55% | 4.65% | -3% | -3.25%
20 | O=C1CSC(c2cccc(O)c2O)N1c1nncs1 (configuration not stated) | 1.35% | 0.25% | 1.85% | -6.9% | 5.9% | -5.35%
21 | O=C(/C=C/c1cccs1)c1ccc(C(=O)/C=C/c2cccs2)cc1 | -32.6% | -46.4% | -18% | 11.2% | -3.5% | -31.9%

Row | SMILES | growth inhibition [1] | growth inhibition [2] | growth inhibition [3] | growth inhibition [4] | growth inhibition [5] | growth inhibition [6]
22 | O=C1c2ccccc2CN1c1ccc(O)cc1 | 5.65% | 1.5% | -14.8% | 20.9% | -1.2% | 16.9%
23 | Cc1ccc([N+](=O)[O-])cc1Br | 0.3% | -16.1% | -0.5% | -11.8% | 5.5% | 4%
24 | O=[N+]([O-])c1cc(F)ccc1Sc1ccccc1 | 49.2% | 23.4% | 38.9% | 39.8% | 20.6% | 40.6%
25 | CCOC(=O)NC(NC(=O)OCC)c1ccc(C(NC(=O)OCC)NC(=O)OCC)cc1 | 30.9% | 13.2% | 5.45% | 5% | 2.8% | 7.9%
26 | O=C(Cc1ccccc1)Nc1cccc2ccccc12 | 6.15% | 1.7% | 0.8% | 1% | 22.9% | 0.9%
27 | CCN(CC)C(=O)c1cc2c(cc1[N+](=O)[O-])OCO2 | -0.6% | -15.4% | 3.65% | -45.8% | 1.25% | -18.4%
28 | C=CCNC(=S)NN(C)C | -42% | -16% | -16.9% | -51.5% | -28.2% | -16.4%
29 | CC(C)(O)c1cc2nc3ccccc3nc2n1CCO | -19.6% | -22.4% | 8.45% | 4.25% | 4.25% | -14.4%
30 | CC(=O)c1cccc2cc(CC(=O)c3ccccc3)c(=O)oc12 | 12.2% | 5.6% | 6.4% | -33.1% | 11.1% | 1.35%
31 | CC(O)CC(=O)c1ccc(O)cc1 (configuration not stated) | -42% | -41% | -30.2% | 1.7% | -49.5% | -41.3%
32 | NNc1ncnc2cccc(Cl)c12 | 7.95% | 27.2% | 18.6% | -24.7% | 1.8% | 11.9%
33 | COC(=O)C(N)Cc1ccc(OCc2ccccc2)cc1 (configuration not stated) | -0.8% | 5.2% | -2.25% | -4.25% | 24.4% | -5.35%
34 | C=CCOc1ccc(N)c([N+](=O)[O-])c1 | 42.1% | 41.5% | 23.3% | 14.1% | 36.7% | 2.85%
35 | N#CC1=C(N)N(c2ccccc2)C(c2ccco2)C1(C#N)C#N (configuration not stated) | 4.85% | 13.3% | 9.85% | 3.35% | -13.7% | 6.25%
36 | CCOc1ccc(C(=O)OC(C)C)cc1 | 26.5% | 4.15% | 1.9% | 2.7% | -2.45% | 6.15%
37 | CCCCCCCCCCCC(=O)CC(=O)c1c(O)cccc1O | 1.35% | -11.6% | 6.45% | 0.1% | 20.7% | -12.2%
38 | C=CCC(O)CC=C | -8% | -47.5% | 7.15% | -6.5% | 5.2% | -1.7%
39 | NC(=O)/C(=C(/O)C(=O)O)c1ccnc2ccccc12 | 4.85% | -4.8% | 7.35% | -41% | -4.2% | -2.15%
40 | CCCNc1nc(C)nc2[nH]c(Cc3ccccc3)c(C)c12 | 12.4% | 11.9% | 21.9% | 0.8% | 14.8% | 27.1%
41 | N#CC1c2ccccc2C=CN1C(=O)c1ccccc1 (configuration not stated) | -15.9% | -15.9% | 12.5% | -18.9% | -8.95% | -24.4%
42 | Clc1cccc2[nH]ccc12 | -6.1% | -3.1% | -23.9% | -10.2% | -11.3% | -3.9%
